The values that follow come from PubChem BioAssay (NCATS).

Test [1] can be described thus: P-glycoprotein substrates identified in KB-8-5-11 adenocarcinoma cell line, qHTS therapeutic library screen (AID 1346987). Also: nearly all actives have a fitted effect of over 65% in size. The gist of the method:
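Steps: plate 500 KB-8-5-11 cells/well in DMEM + 10% FCS (colchicine removed); pin compounds in dose-response; incubate 72 h, 37 degree C, 5% CO2; add CellTiter-Glo, 5 min; read luminescence.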
On the technique in general: qHTS replaces the single test concentration by a dilution series.

A short description of test [2]: P-glycoprotein substrates identified in KB-3-1 adenocarcinoma cell line, qHTS therapeutic library screen (AID 1346986). Also: nearly all actives have a fitted effect of over 60% in size.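 Also: potency is for cytotoxicity meaning loss of cell viability.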 Put shortly: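 Resistance attributable to P-gp was assessed by comparing AC50 in KB-8-5-11 with parental KB-3-1 and by tariquidar reversal. Cells were exposed 72 h and viability read by CellTiter-Glo.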
Test [3] relates to Zika virus NS2B-NS3 protease (linked construct). Description: Confirmatory screen NINDS AMC qHTS for Zika virus inhibitors (AID 1347152). Also: nearly all actives have a fitted effect of over 70% in size. The gist of the method:
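Concentration-response confirmation used the NINDS linked protease (NS2B hydrophilic domain joined to NS3 protease domain), 1 nM, with a 15-min compound preincubation. Substrate, Nle-KRR-AMC at 10 microM, was read by UV fluorescence before and after 15 min.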

Test [4] deals with Zika virus NS2B-NS3 protease (unlinked complex). The experiment in a line: Confirmatory screen GU AMC qHTS for Zika virus inhibitors (AID 1347153).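 Also: enzyme at 25 nM with substrate at 10 µM below its Km of 18.3 µM; nearly all actives have a fitted effect of over 70% in size.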 The conditions noted are these: Recombinant NS2B-NS3 protease, AMC substrate fluorescence. Put shortly: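 Fluorescence change (ex 340/em 450 nm) over 15 min, ~20% substrate conversion, normalized to no-inhibitor and no-enzyme controls, then Hill-fitted. Unlinked protease at 25 nM; AMC peptide 10 µM.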

Test [5] deals with Zika virus NS2B-NS3 protease. Description: Primary screen GU AMC qHTS for Zika virus inhibitors (AID 1347154). Also: nearly all actives have a fitted effect of over 70% in size. From the text: Avindra Nath, Ph.D., National Institute of Neurological Disorders and Stroke (NINDS), Bethesda, MD
Radhakrishnan Padmanabhan, Ph.D., Georgetown University (GU), Washington D.C.
Zika Virus causes congenital defects, including microcephaly and is associated with Guillain-Barre syndrome, eningoencephalitis and myelitis in infected adult. […] Using a target-based approach, we hope to establish a screening paradigm to uncover novel, cell-active NS2B-NS3 protease (Zika Virus) specific inhibitors from NCATS' collection of small molecules using qHTS.
Early Translation Branch (ETB)
National Center for Advancing Translational Sciences (NCATS), Rockville, MD
National Institute of Health (NIH), Bethesda, Maryland
Padmanabhan lab provided the NS2B hydrophilic domain and NS3 protease domain in a noncovalent complex used for the unlinked assay. Control compound aprotinin is obtained from Thermo Scientific (#78432; Waltham, Massachusetts). NS2B-NS3 AMC substrate (Bz-Nle-Lys-Arg-Arg-AMC; Nle-KRR-AMC) purchased from Bachem (#I-1995; Torrance, CA). Ac-VKTGKR-AMC purchased from Genscript or Bachem, Ac-FAAGKR-AMC purchased from Genscript, Ac-GLVKRR-AMC purchased from Genscript, Ac-LKKR-AMC purchased from Genscript.
GU AMC unlinked NS2B-NS3 protease qHTS protocol
Briefly, 3 microL of Zika virus unlinked NS2B-NS3 protease (25 nM for linked final concentration), in assay buffer (10 mM Tris-HCl pH 8.0 with 0.01% Tween 20) was dispensed into a 1,536-well solid-bottom black plate (Greiner Bio One, Monroe, NC). […] Plates were then read immediately on a ViewLux High-throughput CCD imager (PerkinElmer, Waltham, MA) equipped with standard UV fluorescence optics (340(30) nm excitation, 450(20) nm emission) then incubated (room temperature, protected from light) for 15 minutes (~20% conversion). The change in fluorescence intensity over the 15-minute reaction period was normalized against no-inhibitor and no-enzyme controls and the resulting percent inhibition data were fitted to a 4-parameter Hill equation. Aprotinin was used as the intraplate control.

Where “and” joins values, the source holds several entries; their conditions need not be identical. Equal entries are not always repeated. Inconclusive results are not listed. A number with no mark means an inactive call. Calls of active or inactive are those of the source. Calls follow the shape of the dose curve; as a rule, active = well fitted curve in the direction sought with a large enough effect; inconclusive = small, poorly fitted or top-dose-only effect, or another doubt; inactive = no such curve, though single readings can be large; an effect the other way counts as inactive or inconclusive. *1 amine or outer side, *2 acyl side, *3 side chain or, on linkers, in order; H or OH if unused. Where a SMILES comes first, the peptide text is derived from it. Bridges are numbered along the chain shown (N, C = ends). [ ]: non-standard residue; d: D form. The star is where a group is joined. pTerphenylCO(4''-OnC5H11) = CCCCCOc1ccc(-c2ccc(-c3ccc(C(=O)*)cc3)cc2)cc1; Orn(4R-OH,5R-OH) = O=C([C@H](C[C@@H](O)[C@@H](O)N[*:3])N[*:1])[*:2]; hTyr(3S-OH,4S-OH) = N[C@H](C(=O)O)[C@H](O)[C@@H](O)c1ccc(O)cc1; Pro(3S-OH,4S-Me) = C[C@H]1CN[C@H](C(=O)O)[C@H]1O; Hyp = O=C(O)[C@@H]1C[C@@H](O)CN1
Potency is read from the fitted curve at half-maximal effect.

Take `C/C(=C\CCC(C)C1=CCC2(C)OC3=C(CC12)C(=O)C(O)CC3)CO` (stereo not given): the Potency result in test [1] is “inactive”.
On to `CCN(CC)C(=O)C(c1ccccc1)N1CCN(c2ccc(NC(=O)c3ccccc3-c3cccnc3)cc2F)CC1` (stereo not given), for which the Potency result in test [2] and in test [1] was “inactive” in each case.
With `CC1OC2OC(=O)C3(C)CC4C5(CO5)C5=CC(=O)OC(C)(C)C5=CC(=O)C4(C)C(C1=O)C23` (stereo not given), the Potency entry in test [2] and in test [1] was “inactive” each time.
As for `CCCNCCc1ccc(NS(=O)(=O)c2ccc(OC(F)(F)F)cc2)cc1`, the Potency result in test [1] was “inactive”.
For `O=C1NC(=O)C(c2cnc3ccccn23)=C1c1cn2c3c(cc(F)cc13)CN(C(=O)N1CCCCC1)CC2`, the Potency in test [2] was 5.8 µM (active); in test [1] it was 16.4 µM (active).
For `CN1c2c(nc(N)[nH]c2=O)NC[C@@H]1CNc1ccc(C(=O)N[C@@H](CCC(=O)O)C(=O)O)cc1`, in that order: “inactive” and “inactive”.
For `C=C1CC[C@@H](O)[C@]2(C)CC[C@H]3C(=C)C(=O)O[C@@H]3[C@@H]12`, in that order: “inactive” and “inactive”.
For `CC(C)n1nc(C#Cc2ccccc2)c2c(N)ncnc21`, in that order: 14.6 µM (active) and 16.4 µM (active).
Take `C=CC(=O)Nc1cccc(Nc2nc(Nc3ccc(OCCOC)cc3)ncc2F)c1`: the Potency in test [2] is 11.6 µM (active); in test [1], 7.31 µM (active).
Consider `C=C(C)C1=C[C@@]2(C)C(=CC1=O)CC[C@@H](O)[C@@H]2C`, for which the Potency result in test [2] and in test [1] was “inactive” throughout.
For the molecule `CCN(Cc1cc(Nc2nc(C)cn3c(-c4cn[nH]c4)cnc23)sn1)C(C)(C)CO`, the Potency in test [2] was 0.0103 µM (active); in test [1], 0.411 µM (active).
Turning to `CC(C)C[C@H](CO)Nc1nc(S[C@@H](C)c2ccccc2)nc2nc(N)sc12`, the Potency result in test [2] and in test [1] was “inactive” throughout.
On to `CC1OC(=O)C[C@@H]2C(C(=O)O)=CO[C@@H](O[C@H]3O[C@H](CO)[C@@H](O)[C@H](O)[C@H]3O)[C@H]12` (stereo not given in full), for which the Potency entry in test [2] and in test [1] was “inactive” throughout.
In the case of `Cc1[nH]c2ccccc2c1CCNC(=O)c1cccs1`, the Potency entry in test [2] and in test [1] was “inactive” throughout.
On to `CCN1CCN(Cc2ccc(NC(=O)c3ccc(C)c(Oc4ccnc5[nH]ccc45)c3)cc2C(F)(F)F)CC1`, for which the Potency is 16.4 µM (active) in test [2] and 10.1 µM (active) in test [1].
In the case of `C=C1C(=O)O[C@@H]2/C=C(/C)[C@@H](OC(C)=O)C/C=C(\C)C[C@@H](OC(=O)/C(=C/CO)CO)[C@@H]12`, the Potency result in test [2] and in test [1] was “inactive” each time.
On to `CC(C)(C)Sc1c(CC(C)(C)C(=O)O)n(Cc2ccc(Cl)cc2)c2ccc(OCc3ccc4ccccc4n3)cc12`, for which the Potency entry in test [2] was “inactive”. Also, the Potency in test [3] is 31.2 µM (active).
Turning to `COc1c(C(C)C)c(O)c(O)c2c1C(OC)[C@H]1OC(=O)[C@@]23CCCC(C)(C)[C@H]13` (stereo not given in full), the Potency result in test [2] and in test [1] was “inactive” each time.
Turning to `O=C(O)c1cc(N(Cc2ccc(C3CCCCC3)cc2)C(=O)c2ccc(Oc3ccccc3)cc2)ccc1O`, the Potency result in test [2] and in test [1] was “inactive” each time. In addition, the Potency was 12.4 µM (active) in test [3] and 9.87 µM (active) in test [4].
`CC(=O)O[C@@H]1C[C@@]23C[C@@]24CC[C@H](O[C@@H]2OC[C@H](O)[C@H](O)[C@H]2O)C(C)(C)[C@@H]4CC[C@H]3[C@]2(C)[C@@H](O)C34O[C@H](C[C@@H](C)[C@@H]3[C@@]12C)[C@@H](C(C)(C)O)O4`: the Potency result in test [1] was “inactive”.
Same read-out and setting: the same measure for `COC1CC(O[C@H]2CC[C@]3(C)C4CC[C@]5(C)C(C6=CC(=O)OC6)=CCC56OC46CC[C@@H]3C2)OC(C)C1O[C@@H]1O[C@H](CO[C@@H]2O[C@H](CO)[C@@H](O)[C@H](O)[C@H]2O)[C@@H](O)[C@H](O)[C@H]1O` (stereo not given in full): 3.1 µM (active).
In the case of `CCCCCOc1ccc(-c2ccc(-c3ccc(C(=O)N[C@H]4C[C@@H](O)[C@@H](O)NC(=O)[C@@H]5[C@@H](O)[C@@H](C)CN5C(=O)[C@H]([C@@H](C)O)NC(=O)[C@H]([C@H](O)[C@@H](O)c5ccc(O)cc5)NC(=O)[C@@H]5C[C@@H](O)CN5C(=O)[C@H]([C@@H](C)O)NC4=O)cc3)cc2)cc1` ({pTerphenylCO(4''-OnC5H11)}-[Orn(4R-OH,5R-OH)]T[Hyp][hTyr(3S-OH,4S-OH)]T[Pro(3S-OH,4S-Me)]; lactam 1-C), the Potency result in test [2] and in test [1] was “inactive” each time.
Turning to `COc1cc(C(C)=O)c(OC)c2c1OC(C)(C)C=C2`, the Potency entry in test [2] and in test [1] was “inactive” each time.
As to `C=C1C(=O)OC2/C=C(\CO)CC/C=C(\C=O)C(OC)C(OC(=O)C(C)CC)C12` (stereo not given), the Potency entry in test [2] and in test [1] was “inactive” each time.
Take `COc1cc2ncc(-c3ccccc3)nc2cc1OC`: the Potency in test [2] is 7.31 µM (active); in test [1], 8.2 µM (active); in test [5], 6.31 µM (active) and 2.38 µM (active).
With `Cn1ccc(NC(=O)c2cc(Oc3ccc(C(=O)N4CCC4)c(F)c3)c3c(c2)OC(C)(C)C3)n1`, the Potency result in test [1] is “inactive”.
In the case of `c1ccc2c(CCC3CCNCC3)c[nH]c2c1`, in test [1], the Potency entry was “inactive”.
Same read-out and setting: the same measure for `O=C(Nc1ccc(C(O)(C(F)(F)F)C(F)(F)F)cc1)c1ccc(C(F)(F)F)cc1`: 18.4 µM (active); for `CCN(CC)c1ccc(N=Nc2ccc(S(=O)(=O)N(C)C)cc2)c(S(=O)(=O)NCC[n+]2ccccc2)c1`: “inactive”.
The same measure, in the same setting: the same measure for `Nc1nc2c(s1)CCN(Cc1ccc(Cl)cc1)CC2`: “inactive”.
With `CC1=C(C(=O)OC2CCCCC2)C(c2ccc([N+](=O)[O-])cc2)C2=C(CC(C)(C)CC2=O)N1` (stereo not given), the Potency entry in test [1] was “inactive”.
